For 113 compounds, z-score results are on record in PubChem BioAssay AID488969 (Vanderbilt High Throughput Screening Facility, 2010).

Over roughly 110,000 compounds, “z-score” has its median near -0.1; the highest 2% begin near 2. What follows is part of a selection rich in the highest values, with near analogues and random picks from the rest. Activity calls are given as the source filed them.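 The calls were made as follows: active = z-score in the third read window above 3 or below -3; inactive = the rest.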

Chain of Metabotropic glutamate receptor 8 (Rattus norvegicus) (P70579 whole entry, looked up): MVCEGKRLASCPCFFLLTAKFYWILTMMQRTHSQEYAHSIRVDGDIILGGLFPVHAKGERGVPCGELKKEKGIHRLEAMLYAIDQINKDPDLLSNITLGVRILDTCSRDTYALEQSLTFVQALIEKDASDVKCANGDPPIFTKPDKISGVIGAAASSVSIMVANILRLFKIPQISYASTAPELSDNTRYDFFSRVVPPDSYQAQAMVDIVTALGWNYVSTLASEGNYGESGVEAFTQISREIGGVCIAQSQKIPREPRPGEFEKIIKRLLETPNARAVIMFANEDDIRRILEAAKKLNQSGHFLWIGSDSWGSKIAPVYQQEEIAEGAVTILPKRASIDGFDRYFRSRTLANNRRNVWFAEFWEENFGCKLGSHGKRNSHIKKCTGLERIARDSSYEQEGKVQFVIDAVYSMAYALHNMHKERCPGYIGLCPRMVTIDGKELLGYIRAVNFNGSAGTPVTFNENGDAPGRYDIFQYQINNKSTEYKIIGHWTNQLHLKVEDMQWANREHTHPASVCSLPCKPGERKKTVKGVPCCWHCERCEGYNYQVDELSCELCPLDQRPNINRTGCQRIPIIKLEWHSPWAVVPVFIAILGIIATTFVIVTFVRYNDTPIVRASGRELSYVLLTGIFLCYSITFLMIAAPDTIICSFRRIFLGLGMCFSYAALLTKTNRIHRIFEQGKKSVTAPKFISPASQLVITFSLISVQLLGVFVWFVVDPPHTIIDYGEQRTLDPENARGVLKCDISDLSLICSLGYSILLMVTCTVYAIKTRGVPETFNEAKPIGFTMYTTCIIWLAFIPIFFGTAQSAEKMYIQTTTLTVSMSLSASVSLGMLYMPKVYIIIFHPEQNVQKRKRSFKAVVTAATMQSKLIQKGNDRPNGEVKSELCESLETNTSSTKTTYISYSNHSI

The experiment concerns the target Metabotropic glutamate receptor 8 (Rattus norvegicus) (UniProt P70579). As to the kind of experiment: rat mGluR8 modulators via GIRK flux, primary screen, cell-based, thallium flux, HTS (AID 488969). The note with it: HEK293 rat mGluR8, GIRK (G protein-gated inwardly rectifying potassium channel) thallium flux, FluoZin2; at 10 µM; stronger effect = higher value; submaximal glutamate (EC20) added with thallium.
The compound `COc1ccc(CNC(=O)COC(=O)[C@H](Cc2c[nH]c3ccccc23)NC(=O)c2cccs2)cc1` showed a z-score of 0.0349.
As for `CCCCCn1cnc2sc(CC)cc2c1=O`, the z-score is -0.4.
Turning to `NS(=O)(=O)c1ccc2nc(NC(=O)C3CCCO3)sc2c1` (stereo not drawn), the z-score was 2.74.
For the compound `O=C(Nc1ccc(N2CCOCC2)cc1)C1CC1`, the z-score is 0.35.
Next, `Cc1cccc(N2CCN(C(=O)c3ccc(Cl)c(S(=O)(=O)N4CCc5ccccc5C4)c3)CC2)c1C`: 3.61 (active); `CCOC(=O)C1=C(C)OC(N)=C(C#N)C1c1cc(F)ccc1F` (stereo not drawn): -2.09; `Cc1ccc(/C=C/C(=O)NC(=S)N2CCN(C)CC2)cc1`: -0.241.
The figure for `O=C(N/N=C/c1ccccn1)c1ccc(Br)cc1` is 1.82.
Compound `CC1=CC(c2ccccc2)NC(=S)N1` (stereo not drawn) returned a z-score of -0.113.
Consider `CC(C)(C)c1ccc(CN2C3=NCCCN3c3ccccc32)cc1`, for which the z-score was 4.19 (active).
As for `CCN=c1scc(-c2ccccc2)n1/N=C/c1ccccn1`, the z-score was determined as -0.0993.
Next, `CCc1sc(C(=O)Nc2ccc(F)cc2C)cc1C`: -0.0957; `O=c1c2c3c(sc2nc2n1CCCCC2)CCC3`: -0.21.
The figure for `COc1ccc2nc(N3C(=O)/C(=C/c4ccccc4)NC3=S)sc2c1` is 11.9 (active).
For `Nc1nc(-c2cccnc2)nn1C(=O)COc1ccccc1`, the z-score is -0.135.
The compound `CCC(=O)Nc1ccc(-c2csc(NNC(C)=O)n2)cc1` yielded a z-score of -0.182.
In the case of `COc1ccc(NC(=O)c2cccnc2SC)cc1S(=O)(=O)N1CCCCC1`, the z-score came out at -0.467.
As for `CC1(c2ccccc2)CC(C)(C)N2C(=O)C3(C(C#N)=C(N)Oc4cc(O)ccc43)c3cccc1c32` (stereo not drawn), the z-score was -0.217.
`CC1CCCCC1NC(=O)COn1nnc2ccc(Cl)cc21` (stereo not drawn) had a z-score of -0.171.
The compound `Cc1ccc(-n2cc[nH]c2=S)cc1C` yielded a z-score of 1.42.
The figure for `S=C(NCc1ccco1)Nc1ccc(Cl)c(Cl)c1` is 8.32 (active); for `COc1ccc(-n2c(N)c(C(=O)NCc3cccnc3)sc2=S)cc1` it is 0.463.
The figure for `Cc1cc(C(=O)N2CCC(Cc3ccccc3)CC2)ccc1[N+](=O)[O-]` is -0.573; for `O=C(Oc1cccc([N+](=O)[O-])c1)c1cc(-c2ccccc2)nc2ccccc12` it is 0.17; for `Nn1c(-c2cccc(Br)c2)n[nH]c1=S` it is -0.267.
In the case of `CC(/C=N/n1c(-c2ccc(Cl)cc2)n[nH]c1=S)=C\c1ccco1`, the z-score was 6.09 (active).
`O=C(NCCCN1CCCCCC1)c1ccc2c(c1)NC(=O)C(N1CCOCC1)S2` (stereo not drawn) gave a z-score of 0.756.
The figure for `C/C(N)=C(/C#N)C(=O)CN1CCCCC1` is 0.678; for `CC(C)(C)NCCCCOc1ccc(F)cc1` it is 2.98.
The figure for `CC1(C)CC(=O)C=C(NC2CCCCCCC2)C1` is -0.289; for `CC(C)NC(=O)/C(=N\O)c1ccccc1` it is 0.0549; for `CC1CCc2c(sc(NC(=O)C(=O)NCc3ccco3)c2C#N)C1` (stereo not drawn) it is 11.4 (active).
The figure for `CN1/C(=C\C(=S)NC(=O)c2ccc([N+](=O)[O-])cc2)C(C)(C)c2ccccc21` is 0.213; for `Cc1ccccc1OCC(=O)NC1=NCCS1` it is 0.0476; for `O=C(Nc1cccnc1)c1cccs1` it is -0.52.
Turning to `COC(=O)c1ccc(NS(=O)(=O)c2ccc(OC)cc2)cc1`, the z-score amounted to 0.37.
The figure for `CCOC(=O)C1CCC(CNCc2ccc(Cl)cc2)CC1` (stereo not drawn) is -1.85; for `COc1cccc(CNCCc2c[nH]c3ccccc23)c1OCc1ccc(F)cc1` it is 2.04.
Regarding `CC(C)C(=O)NC(=S)N(Cc1ccccc1)Cc1ccccc1`, the z-score is 9.57 (active).
The figure for `CC(C)(C)CC(=O)NC(=S)Nc1ccccc1C(F)(F)F` is 0.863; for `C[N+]1=C(/C=C/Nc2ccccc2Cl)C(C)(C)c2ccccc21` it is 0.3; for `Cc1ccccc1CSCC(=O)Nc1c(C)n(C)n(-c2ccccc2)c1=O` it is -0.0609.
`CC(C)C(=O)Nc1nc2c(ncn2C2CC(O)C(CO)O2)c(=O)[nH]1` (stereo not drawn): the z-score was -0.334.
Next, `Cc1ccccc1NC(=O)C1CCCN1S(=O)(=O)c1cccc2cccnc12` (stereo not drawn): -0.0844.
The figure for `O=C(Cc1ccccc1)Nc1nc(=O)c2ccccc2s1` is 5.11 (active).
Turning to `COc1ccc(-c2nnc(SCC(=O)N3CCCC3)o2)cc1OC`, the z-score was found to be 0.322.
The figure for `O=C(NCc1ccc2c(c1)OCO2)C1CCCN1C(=O)Nc1cccc(F)c1` (stereo not drawn) is 0.725; for `COC(=O)c1ccc(NC(=O)CCn2c(=O)oc3ccccc32)cc1` it is 2.57; for `Cc1ccc(NC(=O)Cn2nnc(-c3ccccc3NC(=O)c3cccs3)n2)cc1` it is -0.57.
Next, `CCOC(=O)c1ccccc1Nc1cn(C(C)=O)c2ccccc12`: 2.73; `O=C(CCN1C(=O)c2ccccc2C1=O)Nc1sc2c(c1C(=O)NCC1CCCO1)CCC2` (stereo not drawn): -0.294.
Next, `CC1(C)CC(=O)C2=C(C1)OC(N)=C(C#N)C21C(=O)N(CN2CCOCC2)c2ccccc21` (stereo not drawn): -0.00502.
Consider `CCOC(=O)c1[nH]c(C)c(/C(O)=C2\C(=O)C(=O)N(CCN(C)C)C2c2ccc(C)o2)c1C` (stereo not drawn), for which the z-score was determined as -0.288.
For the compound `Cc1ccc(-n2nnnc2SCC(=O)Nc2cccc(NC(=O)c3ccco3)c2)cc1C`, the z-score is 1.39.
Regarding `Cc1ccccc1OCC(=O)O/N=C(\N)Cc1ccc(Cl)cc1`, the z-score was -0.483.
Next, `CC(C)(C)c1ccc(C(=O)NCc2cccnc2)cc1`: 0.116; `Cc1cccc(-c2nnn(Cc3nnc(NC(=O)c4ccccc4)s3)n2)c1`: -0.0603; `COc1ccc(N=C/C=C2\C=C(c3ccccc3)OC(C)(C)O2)cc1`: -0.461.
Next, `CCNC(=O)NC(=O)COC(=O)CCCSc1nc2ccccc2[nH]1`: 3.23 (active); `O=C(CSc1nc2ccccc2s1)NNC(=O)Nc1ccc(Cl)c(Cl)c1`: -0.0417; `O=C(NC(=S)Nc1ccc(S(=O)(=O)N2CCCCCC2)cc1)c1cccs1`: -0.208.
The figure for `S=C(NCCSCc1ccc(Cl)cc1Cl)Nc1ccccc1` is -0.181.
Compound `COc1cc(NC(=O)C2CCCO2)c(OC)cc1Cl` (stereo not drawn) returned a z-score of -0.106.
Compound `Oc1ccccc1N1CCN(c2ncccn2)CC1` had a z-score of 0.0492.
For `O=C1C2C(c3ccccc3)C=CC(c3ccccc3)C2C(=O)N1CCCO` (stereo not drawn), the z-score was -0.894.
Next, `C=CCc1ccc(OCC(O)COCC)c(OC)c1` (stereo not drawn): -0.12; `CCN(CC)C(=O)CSc1nnc(CCNC(=O)OC(C)(C)C)o1`: 0.491; `CN(C)CCCNS(=O)(=O)c1ccc(N2CCC(c3ccc(Cl)cc3)=N2)cc1`: 2.59.
Next, `CC(C)NC(=O)c1ccccc1N(Cc1ccccc1)S(C)(=O)=O`: 0.373; `O=C(COc1cccc(Cl)c1)NNC(=S)Nc1ccccc1`: 0.593; `C/C(=N\NC(=O)c1ccc(Cl)c(Cl)c1)c1ccc(Br)s1`: 1.19.
The figure for `COc1cc(CCN2C(=O)c3cccc4cccc(c34)C2=O)c(S(=O)(=O)NCCCO)cc1OC` is 0.452; for `COC(=O)Cc1ccc(NC(=O)c2cccs2)cc1` it is 0.153.
On to `CCOC(=O)N1CCN(Cc2nc3c(c(=O)n(C)c(=O)n3C)n2Cc2ccccc2C)CC1`, for which the z-score is -0.27.
`Cc1c(C(=O)Nc2ccc(-c3nnc4n3CCCCC4)cc2)oc2ccc(Br)cc12` yielded a z-score of -0.49.
For `O=C(NCc1ccco1)c1cc(-c2cccc(Cl)c2)on1`, the z-score was 0.0775.
Turning to `Cc1ccc(C)c(-n2cc(-c3ccc(Cl)cc3)nc2SCC(=O)NC2CCS(=O)(=O)C2)c1` (stereo not drawn), the z-score is -0.524.
The compound `CCOC(=O)C1=C(c2ccccc2)N=C2SCC(=O)N2C1c1cccc(OC)c1` (stereo not drawn) came in with a z-score of -0.311.
The figure for `COC(=O)c1ccc(C(=O)OC)c(NC(=O)COC(=O)CC2CC3CCC2C3)c1` (stereo not drawn) is -0.338; for `S=c1[nH]nc(CSCc2ccc(Cl)cc2Cl)n1-c1ccccc1` it is 15.5 (active); for `Cc1ccc(-n2ncc3c(SCc4ccccc4)ncnc32)cc1` it is 2.51.
Consider `CC(C)Cn1c(=O)c(C2=NS(=O)(=O)c3ccccc3N2)c(O)c2ccccc21`, for which the z-score was 5.83 (active).
For the compound `Fc1ccc(CNC(=S)Nc2ccc(Cl)cc2)cc1`, the z-score is 0.385.
Next, `CCn1c(-c2csc(-c3ccccc3)n2)n[nH]c1=S`: 0.398; `CCOC(=O)c1nnn(CC(=O)Nc2cccc(Cl)c2C)c1C(=O)OCC`: 2.12; `O=C(CCNc1cc(Cl)cc(Cl)c1)c1cccs1`: 0.0113.
For `CC(=C/c1ccccc1)/C=N/n1c(-c2ccco2)n[nH]c1=S`, the z-score was 2.16.
The figure for `CSC1=NSC2=NC(=O)/C(=C/c3coc4ccc(O)cc4c3=O)C(=N)N12` is -0.47.
Next, `O=C(Cc1ccccc1)Nc1nc(-c2cccs2)cs1`: 2.99; `CC1=C(C(=O)NCc2ccccc2)C(c2ccccc2OCC(N)=O)NC(=O)N1` (stereo not drawn): 0.226.
The compound `COc1ccc(-c2nc(CS(=O)(=O)CC(=O)NCCc3cc(OC)ccc3OC)c(C)o2)cc1` had a z-score of -0.299.
`O=C(NCCc1ccccc1)c1ccco1`: the z-score is -0.2.
Next, `Cn1c(=O)[nH]c(=O)c2c1nc(N1CCCCC1)n2CCCSc1nnnn1-c1ccccc1`: -0.187; `O=C(CSc1nc2ccccc2c(=O)n1-c1ccccc1)N1CCCC1`: -0.689.
The figure for `N#C/C(=C\c1ccc(N2CCOCC2)c([N+](=O)[O-])c1)c1nc2ccccc2[nH]1` is 2.63.
The figure for `O=C(Nc1cnn(C23CC4CC(CC(C4)C2)C3)c1)c1cc(-c2ccccc2)on1` is 0.107; for `CC1CCc2nn(CC(=O)N3CCc4ccccc43)cc2C1` (stereo not drawn) it is 0.16; for `Cc1nc(NC(=O)CSc2ccc(-c3nc4ccccc4[nH]3)cn2)sc1C` it is -0.0534.
Turning to `O=C1CN(C(=O)CSc2nc3cc(Cl)ccc3c(=O)n2Cc2ccccc2)c2ccccc2N1`, the z-score is 7.11 (active).
Consider `Cc1csc(SCC(=O)Nc2nc(-c3ccccc3)cs2)n1`, for which the z-score was 1.07.
In the case of `O=C(Nc1ccccc1C(F)(F)F)Nc1cccc2ccccc12`, the z-score was 0.33.
`Cc1ccsc1-c1n[nH]c(=S)n1C1CCCCC1` came in with a z-score of 0.261.
Next, `COCCN(Cc1ccccc1)C(=S)Nc1ccc(OC(F)F)cc1`: -0.227; `CCN(CC)C(=S)SCC(=O)Nc1nc(=O)c2ccccc2s1`: 5.2 (active).
The figure for `Cc1ccc(N2CC(C(=O)N/N=C/c3cccc([N+](=O)[O-])c3)CC2=O)cc1` (stereo not drawn) is -0.282; for `Cc1ccc(C(=O)N2CC(C)OC(C)C2)c(Cl)c1` (stereo not drawn) it is -0.0463.
Next, `Cc1cc2cc(C(c3nnnn3C(C)(C)C)N(Cc3ccco3)CC3CCCO3)c(=O)[nH]c2cc1C` (stereo not drawn): -0.208; `N#Cc1c2n(c(=S)n(-c3ccccn3)c1=O)CCCCC2`: -0.927; `O=C(c1ccc(Br)o1)N1CCCc2ccccc21`: -0.269.
`CCCn1c(SC(C(=O)Nc2cc(C)ccc2OC)c2ccccc2)nc2ccccc2c1=O` (stereo not drawn): the z-score was 3.61 (active).
Regarding `C=CCNCc1cccn1-c1sc2c(c1C#N)CCCC2`, the z-score is 2.43.
The figure for `CCc1cc2c(=O)c(-c3cnn(-c4ccccc4)c3)c(C)oc2cc1OCC(=O)Nc1ccc(F)c(F)c1` is 0.0216; for `O=C(/C=C/c1ccccc1)NC(NC(=S)Nc1cccc(Cl)c1)C(Cl)(Cl)Cl` (stereo not drawn) it is 1.36.
